Source: PubChem (National Center for Advancing Translational Sciences (NCATS))
Only some compounds are listed: those with a hit (about 7.9% of all), similar ones and a draw of the others.
MCF10A rereplic – A quantitative high throughput screen for small molecules that induce DNA re-replication in MCF 10a normal breast cells. MCF 10A DNA re-replication, Hoechst nuclear intensity, 48 h. AID 624296, 2012. Potency, µM (doses to about 46.1 µM), hits mostly activators. 350,000 compounds, 2.9% hits; further: nearly all actives have a fitted effect of over 50% in size
KB-3-1 tox – qHTS assay for MDR1-selective chemotherapeutics: Primary screen using the parental adenocarcinoma cell KB-3-1; KB-3-1 viability, CellTiter-Glo ATP luminescence, 72 h; Potency, µM (titrated, usually from 46.1 µM), actives largely listed as cytotoxic; 400,000 compounds, 1.4% hits; AID 1347075, 2019; further: nearly all actives have a fitted effect of over 60% in size
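Cytotoxicity in the drug-sensitive parental line KB-3-1 was scored as loss of CellTiter-Glo luminescence following 72 h incubation with compound. Values come from curve fitting of normalized concentration-response data.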
SW480 rereplic – A quantitative high throughput screen for small molecules that induce DNA re-replication in SW480 colon adenocarcinoma cells; SW480 DNA re-replication, Hoechst DNA content imaging, 48 h; Potency, µM (top dose mostly 46.1 µM), actives largely listed as activators; 340,000 compounds, 1.8% hits; AID 624297, 2012; further: nearly all actives have a fitted effect of over 55% in size
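SW480 cells exposed to compounds for 48 hr at 37 C, 5% CO2, then Hoechst-stained 40 min. Nuclear DNA content imaged by fluorescence scanning (405 nm excitation, 500-530 nm emission); re-replication scored as increased high-intensity nuclei.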
KB-V1 cytotox – qHTS assay for MDR1-selective chemotherapeutics: Primary screen using the drug-selected MDR subline cells KB-V1 | Potency, µM (highest dose often 46.1 µM), hits mostly cytotoxic | KB-V1 MDR cells viability, CellTiter-Glo, 72 h | 400,000 compounds, 3.4% hits; further: nearly all actives have a fitted effect of over 60% in size
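KB-V1 cells (P-gp-expressing MDR subline of KB-3-1) in phenol-red-free DMEM with 10% FBS were exposed to library compounds over a concentration series for 72 h at 37 degrees C. Viability read by CellTiter-Glo luminescence; concentration-effect curves fitted after normalization.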
HT1080 IDH1KD tx – qHTS for induction of synthetic lethality in tumor cells producing 2HG: qHTS for the HT-1080-IDH1KD cell line; HT-1080 IDH1 knockdown viability, ATP luminescence, 48 h; Potency, µM (series often up to 46.1 µM), most hits filed as cytotoxic; 360,000 compounds, 2% hits; AID 686971, 2013
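HT-1080-IDH1KD cells (IDH1 knocked down), 750/well in RPMI with 5% FBS, treated with compound 48 h at 37 degrees C. Viability by CellTiter-Glo luminescence, normalised to DMSO and no-cell wells; concentration-response curves classed.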
HT1080-NT tox – qHTS for induction of synthetic lethality in tumor cells producing 2HG: qHTS for the HT-1080-NT fibrosarcoma cell line | Potency, µM (top dose mostly 46.1 µM), hits mostly cytotoxic | 360,000 compounds, 1.6% hits | HT-1080-NT fibrosarcoma viability, CellTiter-Glo ATP luminescence, 48 h;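 further: NT is the 2HG producing partner of a matched IDH1 knockdown line; nearly all actives have a fitted effect of over 55% in size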
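A 48-hour cytotoxicity screen used HT-1080-NT cells plated 2 hours before compound delivery. ATP-based CellTiter-Glo luminescence measured viability, normalized to DMSO and no-cell controls.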
Large screens that a line does not name were inactive; ! = not active in a repeat. The call rests on the fitted dose curve; in most records, active means well fitted curve in the direction sought with a large enough effect; inconclusive means small, poorly fitted or top-dose-only effect, or another doubt; inactive means no such curve, though single readings can be large; an effect the other way counts as inactive or inconclusive.

CCN(CC)CCCNC(=S)N1CCN(c2nc(-c3ccc(F)cc3)cs2)CC1	MCF10A rereplic inconclusive, SW480 rereplic inconclusive, KB-V1 cytotox inconclusive, HT1080 IDH1KD tx 8.2µM, HT1080-NT tox 21µM
Cc1ccccc1/C=C(\C#N)c1nc(-c2ccc(Cl)cc2)cs1	KB-V1 cytotox inconclusive (no result: MCF10A rereplic, SW480 rereplic, HT1080 IDH1KD tx, HT1080-NT tox)
CCCCNC(=O)CCCn1c(=O)c2ccccc2n(Cc2cccc(Cl)c2)c1=O	none (no result: MCF10A rereplic, SW480 rereplic, HT1080 IDH1KD tx, HT1080-NT tox)
CCCN1CNc2c(c(=O)[nH]c(=S)n2CCC)C1	none (no result: MCF10A rereplic, KB-3-1 tox, SW480 rereplic, KB-V1 cytotox)
O=C(N/N=C/c1c(O)ccc2ccccc12)c1cccc(C(F)(F)F)c1	MCF10A rereplic 4.6µM, KB-3-1 tox inconclusive, SW480 rereplic inconclusive, HT1080 IDH1KD tx 2.3µM, HT1080-NT tox inconclusive
Cc1nn(-c2ccccc2)c2nc(=O)n(-c3ccccc3)cc12	HT1080 IDH1KD tx inconclusive
N#Cc1ccc(CSc2nnc(-c3ccncc3)n2CCc2ccccc2)cc1	KB-3-1 tox inconclusive, KB-V1 cytotox inconclusive, HT1080 IDH1KD tx inconclusive, HT1080-NT tox 23µM
Cc1ccccc1Cc1c(C)nc2nc(SCC(=O)NCCc3ccc(Cl)cc3)nn2c1C	none (no result: MCF10A rereplic, SW480 rereplic, HT1080 IDH1KD tx, HT1080-NT tox)
CCOC(=O)CNC(=O)N1CCCN(S(=O)(=O)c2ccc3c(ccn3CC)c2)CC1	none (no result: MCF10A rereplic, SW480 rereplic, HT1080 IDH1KD tx, HT1080-NT tox)
COc1ccc(-c2cc(OC(=O)c3ccc(Cl)cc3)c3c(C)oc(C)c3c(=O)c2)cc1	none (no result: MCF10A rereplic, SW480 rereplic, HT1080 IDH1KD tx, HT1080-NT tox)
O=C(Nc1cccc([N+](=O)[O-])c1)Nc1ccc2c(c1)CCC2	KB-3-1 tox inconclusive, KB-V1 cytotox 23µM, HT1080 IDH1KD tx inconclusive
COc1ccc(NC(=S)Nc2cc(C)[nH]n2)cc1Cl	none
Cn1c(=O)c2c(n3ncnc13)NC(=O)CC2c1cccc(F)c1 (configuration not stated)	none (no result: MCF10A rereplic, SW480 rereplic, HT1080 IDH1KD tx, HT1080-NT tox)
c1ccc(CNc2nc(NCc3ccccc3)c3ccccc3n2)cc1	MCF10A rereplic inconclusive, KB-V1 cytotox inconclusive, HT1080 IDH1KD tx 7.3µM, HT1080-NT tox 15µM
CCOC(=O)c1cc(C)sc1NC(=O)CSc1nnnn1C	none
Cc1ccc(S(=O)(=O)N2c3ccccc3-c3c(ssc3=S)C2(C)C)cc1	MCF10A rereplic inconclusive, KB-3-1 tox inconclusive, SW480 rereplic inconclusive, KB-V1 cytotox 21µM, HT1080 IDH1KD tx inconclusive
c1ccc(N2CCCCC2)c(Nc2nc3ccccc3n3cnnc23)c1	MCF10A rereplic 12µM, KB-3-1 tox inconclusive
C=C/C(C)=C/CC1C(=C)CCC2C(C)(C(=O)O)CCCC12C (configuration not stated)	none
O=C(CCS(=O)(=O)c1ccccc1)Nc1nnc(C(F)(F)F)s1	MCF10A rereplic 23.1µM, KB-3-1 tox inconclusive, SW480 rereplic 13µM, KB-V1 cytotox inconclusive, HT1080 IDH1KD tx 18.4µM, HT1080-NT tox inconclusive
CCCCCCCCN1[C@@H](CC(C)=O)c2cc(C(F)(F)F)ccc2S1(=O)=O	KB-3-1 tox inconclusive, SW480 rereplic inconclusive, KB-V1 cytotox 18µM!
COc1ccc(C2=NN(c3ccccc3)C(c3ccc(OC)c(OC)c3)C2)cc1 (configuration not stated)	MCF10A rereplic inconclusive, KB-3-1 tox inconclusive, SW480 rereplic 15µM
CCn1c(CNc2ccc(F)cc2)nnc1SCC(=O)Nc1ccc(OC)cc1OC	KB-V1 cytotox inconclusive
CCc1ccc(OCC(=O)NC(NC(=S)Nc2ccccc2C)C(Cl)(Cl)Cl)cc1 (configuration not stated)	MCF10A rereplic 18µM, KB-3-1 tox inconclusive, KB-V1 cytotox inconclusive, HT1080 IDH1KD tx inconclusive, HT1080-NT tox 16µM
COc1ccc(C(=O)/C=C/C(=O)N(CC(=O)NC2CCCCC2)Cc2ccccc2OC)c(O)c1	MCF10A rereplic inconclusive, KB-3-1 tox inconclusive, SW480 rereplic 3.26µM, KB-V1 cytotox 14.6µM, HT1080 IDH1KD tx inconclusive, HT1080-NT tox inconclusive
